According to the supplement of paper PMC6555819:

How the values were obtained:
Test in all cases: PBM binding z-score (relative to random genomic background probes); higher = stronger binding; sequences stand for … in GC…GCGATTGACAGCGTAGAATGAAGG
[1] = system: FXR:RXRa (NR concentration 270 nM, RXRa partner concentration 90 nM)
How it was run: (§1)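 Binding z-scores take random background probes as their reference. They come from custom Agilent 4×180K protein-binding microarrays incubated 1 h with ligand-free nuclear receptor dimers, with antibodies against each partner (one per run) detecting binding. Scanned fluorescence was regression-normalized.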

[2] = system: LXRa:RXRa (NR concentration 270 nM, RXRa partner concentration 90 nM)
How it was run: as §1

[3] = system: LXRa homodimer (NR concentration 270 nM)
How it was run: as §1

[4] = system: LXRb:RXRa (NR concentration 270 nM, RXRa partner concentration 90 nM)
How it was run: as §1

[5] = system: LXRb homodimer (NR concentration 270 nM)
How it was run: as §1

[6] = system: PPARa:RXRa (NR concentration 270 nM, RXRa partner concentration 90 nM)
How it was run: as §1

[7] = system: PPARg:RXRa (NR concentration 180 nM, RXRa partner concentration 90 nM)
How it was run: as §1

[8] = system: PPARg:RXRa 270nM:90nM, anti-RXR (NR concentration 270 nM, RXRa partner concentration 90 nM)
How it was run: as §1

[9] = system: PPARg:RXRa 30nM:10nM, anti-RXR (NR concentration 30 nM, RXRa partner concentration 10 nM)
How it was run: as §1

[10] = system: PPARg:RXRa 90nM:30nM, anti-RXR (NR concentration 90 nM, RXRa partner concentration 30 nM)
How it was run: as §1

[11] = system: PPARg:RXRa DBDmut IVT, anti-RXR (DBD mutation: RXRa K156A/R161A, NR concentration 270 nM, RXRa partner concentration 90 nM)
How it was run: as §1

[12] = system: PPARg:RXRa IVT, anti-PPARg (NR concentration 270 nM, RXRa partner concentration 90 nM)
How it was run: as §1

[13] = system: PPARg DBDmut:RXRa IVT, anti-PPARg (DBD mutation: PPARg1 K132A/R137A, NR concentration 270 nM, RXRa partner concentration 90 nM)
How it was run: as §1

[14] = system: PPARg DBDmut IVT, anti-PPARg (DBD mutation: PPARg1 K132A/R137A, NR concentration 270 nM)
How it was run: as §1

[15] = system: PPARg homodimer (NR concentration 180 nM)
How it was run: as §1

[16] = system: PXR:RXRa (NR concentration 270 nM, RXRa partner concentration 90 nM)
How it was run: as §1

[17] = system: PXR homodimer (NR concentration 270 nM)
How it was run: as §1

[18] = system: RARa:RXR (NR concentration 270 nM, RXRa partner concentration 90 nM)
How it was run: as §1

[19] = system: RARa homodimer (NR concentration 270 nM)
How it was run: as §1

[20] = system: RARb:RXRa (NR concentration 270 nM, RXRa partner concentration 90 nM)
How it was run: as §1

Sequence | PBM binding z-score [1] | PBM binding z-score [2] | PBM binding z-score [3] | PBM binding z-score [4] | PBM binding z-score [5] | PBM binding z-score [6] | PBM binding z-score [7] | PBM binding z-score [8] | PBM binding z-score [9] | PBM binding z-score [10] | PBM binding z-score [11] | PBM binding z-score [12] | PBM binding z-score [13] | PBM binding z-score [14] | PBM binding z-score [15] | PBM binding z-score [16] | PBM binding z-score [17] | PBM binding z-score [18] | PBM binding z-score [19] | PBM binding z-score [20]
TAGCCTAGGTCATGCTGGCCAGTATAGTGTCGGC | 3.83 | 3.03 | 0.0898 | 1.88 | -0.303 | 3.25 | 1.99 | 2.15 | 0.0868 | 1.11 | 1.89 | 3.11 | 0.437 | -0.89 | 0.715 | 1.16 | -0.737 | 2.21 | -0.528 | 3.84
GCCTGTAGATCAAGGTTAAGAAAGACTAAGCTAA | 0.000969 | 0.697 | -0.269 | 0.679 | -0.964 | 1.28 | 0.434 | 1.19 | 0.0672 | 0.861 | 0.625 | 0.319 | -0.514 | -0.208 | -0.292 | 0.333 | -0.503 | 0.885 | -1.02 | 0.799
ATCTCTAGGTACAGTTCAGTGAAAGATCGATAGA | 0.629 | 0.639 | 0.57 | 0.6 | 1.26 | 0.51 | 0.382 | 0.647 | 0.518 | 0.644 | 0.631 | 0.726 | 1.18 | 1.5 | 0.523 | 0.814 | 0.988 | 0.458 | 1.24 | 0.918
ATCTCTAGGTAACAAGTTAAGTGAAAGAGAGGAC | 0.803 | 0.557 | 0.231 | 0.236 | 0.69 | 1.55 | 2.23 | 3.1 | 1.59 | 2.7 | 3.26 | 2.85 | 1.87 | 1.54 | 0.926 | 0.289 | 0.574 | 0.842 | 0.894 | 0.723
TATCCAGGGTCAAAGGCCAGAGTACGAATGTCGA | 7.03 | 5.91 | 2.02 | 5.03 | 2.02 | 6.22 | 7.96 | 7.53 | 5.26 | 6.94 | 2.23 | 4.91 | 0.174 | 1.96 | 2.06 | 4.77 | 0.563 | 6.33 | 1.05 | 4.55
ATCGCAAGGTCGTGAGGTGAGTATACAGAAAGGC | 2.59 | 1.9 | -0.0908 | 1.6 | -0.382 | 3.36 | 1.49 | 1.84 | 0.321 | 0.863 | -0.158 | 1.26 | 0.877 | -0.102 | 0.794 | 1.78 | 0.241 | 2.78 | -0.445 | 2.67
TCTTGTAGATCAATAGAGGTTAAGTAAGTGCGCT | 1.18 | 3.63 | 0.745 | 1.96 | -0.0782 | 2.03 | 0.0612 | 1.68 | 2.63 | 2.16 | 1.78 | 1.22 | 0.705 | 0.692 | 0.3 | 3.96 | 0.52 | 2 | 0.239 | 0.993
TAGCCTAGGTCATTCCGGGGCCAGTATAGAAAGC | 4.26 | 3.29 | 0.811 | 2.53 | 1.33 | 3.21 | 1.75 | 2.04 | 0.233 | 1.01 | 1.04 | 2.62 | -0.235 | 0.258 | 0.924 | 2.65 | -0.216 | 3.02 | -0.809 | 3.74
ATCTCTAAGTAACAAGTTCAGTGAAAGAGAGGAC | 0.888 | 0.954 | 0.532 | 0.595 | 0.901 | 0.572 | 0.408 | 0.672 | 0.701 | 0.344 | 0.199 | 0.166 | 0.885 | 0.883 | 1.43 | 1.63 | 1.97 | 1.18 | 1.73 | 1.57
ACTTACGGGTCAACGAGGTTACAGCACGCGTATA | 7.13 | 5.03 | 0.828 | 4.72 | 0.537 | 6 | 5.8 | 5.86 | 2.49 | 4.5 | 3.63 | 4.61 | 3.52 | 1.44 | 2.75 | 5.25 | 2.74 | 5.23 | 1.58 | 4.44
CGTCCAAGGTCCTAGGAGGTCAGTGAAGACAGAT | 1.97 | 1.66 | 0.256 | 1.71 | -0.518 | 2.44 | 0.157 | 0.654 | -0.57 | 0.21 | -0.235 | 0.579 | -1.17 | -1.02 | 1.48 | 3.01 | 0.587 | 2.87 | 0.328 | 2.42
GCTAGCAGGCCATTTGGGACACTCAATGACGGGC | -0.491 | -0.668 | -0.545 | -1.16 | -1.04 | -0.523 | 0.681 | -0.463 | -0.719 | -0.835 | 0.822 | 0.411 | -0.432 | -0.76 | -1.04 | -0.714 | -0.736 | -0.559 | -0.547 | -0.00778
TCTTGAAGATCAATAGAGGTTAAGAAAGTGCGCT | 1.21 | 3.88 | 0.18 | 1.99 | -0.548 | 1.79 | -0.0471 | 1.56 | 2.76 | 2.46 | 1.44 | 0.203 | 0.527 | 0.485 | -0.0803 | 3.15 | 0.215 | 1.81 | -0.211 | 0.913
TCTTGTAGATCAACAGGTGGTTAAGAAAGATCGA | -0.0557 | 0.0664 | -0.0924 | -0.247 | -0.293 | 0.436 | -0.255 | 1.22 | 2.58 | 1.8 | 1.73 | 0.582 | 0.605 | 0.677 | 0.713 | -0.0683 | 0.00391 | 0.0313 | 0.688 | -0.0604
